Lassa entry inh: inhibitors of Lassa virus binding or cell entry; 300,000 tested, 1.2% active; AID 540256; Potency, µM (highest dose often 37.9 µM), hits mostly inhibitors; Lassa virus pseudotype entry inhibition, cell reporter; calls by dose curve; tested in HEK293 cells; further: nearly all actives have a fitted effect of over 50% in size
Vaccinia Venus: inhibitors of vaccinia virus (Venus reporter). Potency, µM (series often up to 36.5 µM), hits mostly inhibitors. Vaccinia virus Venus reporter expression, fluorescence. 330,000 tested, 0.46% active; calls by dose curve; tested in A549 cells; further: nearly all actives have a fitted effect of over 30% in size
Marburg entry inh: Marburg virus entry inhibition; Marburg virus pseudotyped entry inhibition, cell reporter; 300,000 tested, 1.8% active; Potency, µM (titrated, usually from 37.8 µM), hits mostly inhibitors; calls by dose curve; tested in HEK293 cells
FMDV antiviral: blocks foot and mouth disease virus | FMDV antiviral cell-based qHTS | Potency, µM (series often up to 57.9 µM), most hits filed as inhibitors | 410,000 tested, 1.2% active; calls by dose curve; tested in HEK293T cells; further: read-out not given here; nearly all actives have a fitted effect of over 45% in size
HCMV antiviral: human cytomegalovirus inhibition; 410,000 tested, 4.5% active; HFF cells, HCMV-luciferase reporter, 72 h; active compounds read low; AID 1259415; activity change, negative = inhibition, % at 57.5 µM; in the data active means activity change below about -60%; inconclusive means no clear call, values can overlap the other calls; inactive means above about -39%
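Steps: HFFs plated, 16 h 37C; compounds added; HCMV-luciferase added to MOI 1 PFU/cell; 72 h 37C; OneGlo reagent, 5 min room temperature; luminescence read, normalized to controls.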
Vaccinia mCherry: vaccinia inhibition (mCherry reporter); Vaccinia virus mCherry reporter infection, fluorescence; Potency, µM (highest dose often 36.5 µM), hits mostly inhibitors; 310,000 tested, 0.63% active; AID 720579; calls by dose curve; tested in A549 cells; further: nearly all actives have a fitted effect of over 35% in size
Each line names hits and unclear results; the compound was inactive in the other large screens; ! = not confirmed by another sample. Most compounds without a hit are left out; they make up all but 6.5% or so of the library.

Cc1c(Cl)cccc1-n1c(SCC(=O)NCc2ccccc2Cl)nnc1-c1ccncc1	HCMV antiviral -101.9 (no result: Vaccinia Venus, Vaccinia mCherry)
C[C@@H]1NC(=O)/C(=C\c2ccccc2Br)NC1=O	Lassa entry inh inconclusive, HCMV antiviral -102
Cc1ccc(C)c(C(=O)C[n+]2cccc(Br)c2)c1	none (no result: Lassa entry inh, Marburg entry inh, FMDV antiviral, HCMV antiviral)
FC(F)(F)COc1nc(N2CCOCC2)nc(N(c2ccccc2)c2ccccc2)n1	Lassa entry inh inconclusive, Vaccinia Venus inconclusive, Marburg entry inh 13µM, FMDV antiviral inconclusive, HCMV antiviral -86, Vaccinia mCherry inconclusive
COCCn1c(SCc2nc3scc(-c4ccc(Cl)cc4)c3c(=O)[nH]2)nnc1-c1cccc(C)c1	Vaccinia Venus inconclusive, Marburg entry inh inconclusive, FMDV antiviral 40µM, HCMV antiviral inconclusive, Vaccinia mCherry inconclusive
Cc1ccc(C(=O)N/N=C\C=C\c2ccc(Br)cc2)cn1	none (no result: Lassa entry inh, Vaccinia Venus, Marburg entry inh, Vaccinia mCherry)
Cc1ccc2c(c1)CN(CCNC(=O)c1n[nH]c3c1CCCC3)CC(C)O2 (stereo not drawn)	none (no result: Lassa entry inh, Marburg entry inh, HCMV antiviral)
CCc1nn(CC(=O)N(CC)Cc2ccccc2)c(=O)c2cc3occc3n12	none
CCCCc1ccc(S(=O)(=O)N[C@H]2CC[C@@]34CCCN3C(=O)CCC[C@H]4[C@H]2CCC)cc1	none (no result: Lassa entry inh, Vaccinia Venus, Marburg entry inh, FMDV antiviral, Vaccinia mCherry)
COc1ccccc1C1C=C(c2ccccc2)Nc2nnnn21 (stereo not drawn)	HCMV antiviral inconclusive (no result: Vaccinia Venus, Vaccinia mCherry)
O=S(=O)(NCC(c1cccs1)S(=O)(=O)c1ccccc1)c1ccccc1 (stereo not drawn)	none (no result: Marburg entry inh)
Cc1cccc2sc(NC(=O)C3CCN(C(=O)c4ccco4)CC3)nc12	Lassa entry inh 7.9µM, Marburg entry inh inconclusive
COC(=O)CSc1cnc2ccccc2n1	none
CC(C)OC(=O)Nc1ccc2nc(-c3cscn3)[nH]c2c1	none (no result: Lassa entry inh, Vaccinia Venus, Marburg entry inh, FMDV antiviral, Vaccinia mCherry)
CN(C)CCNc1ncnc2c1sc1nc(N3CCOCC3)c3c(c12)CC(C)(C)SC3	Lassa entry inh inconclusive, Marburg entry inh 15µM, FMDV antiviral inconclusive, HCMV antiviral inconclusive (no result: Vaccinia Venus, Vaccinia mCherry)
Cc1cnc(-n2ncc(C(=O)N[C@H]3CCCCNC3=O)c2C2CC2)nc1-c1cccs1	none (no result: Lassa entry inh, Marburg entry inh, HCMV antiviral)
COCCn1c(C)cc(C(=O)CSc2nc3ccccc3s2)c1C	Lassa entry inh inconclusive, Marburg entry inh inconclusive, FMDV antiviral 16µM, HCMV antiviral -83, Vaccinia mCherry inconclusive
COc1ccc(C2NCCc3c2[nH]c2ccccc32)cc1CN1CCc2cc(OC)c(OC)cc2C1C (stereo not drawn)	Vaccinia mCherry inconclusive (no result: Lassa entry inh, Marburg entry inh, HCMV antiviral)
CCc1ccc(N(C(=O)c2ccco2)C(C(=O)NC2CCCC2)c2cccnc2)cc1 (stereo not drawn)	Lassa entry inh 1µM, Marburg entry inh inconclusive, HCMV antiviral inconclusive
CCN1CCc2c(sc(NC(=O)CSc3ccccc3)c2-c2nc3ccccc3s2)C1	none (no result: Marburg entry inh)
COc1ccc2oc3cc(C)[n+]([O-])c(-c4ccc(Cl)cc4)c3c2c1	Lassa entry inh inconclusive, Marburg entry inh inconclusive, FMDV antiviral 35µM, HCMV antiviral -91
CC(=O)Nc1ccc(NS(=O)(=O)c2ccc3c(c2)CC(C)N3C(=O)C2CCC2)cc1 (stereo not drawn)	Lassa entry inh inconclusive (no result: Marburg entry inh)
CCN(Cc1ccccc1)C(=O)CCNS(=O)(=O)c1ccc2c(c1)CC(C)N2C(C)=O (stereo not drawn)	HCMV antiviral -72! (no result: Marburg entry inh)
CC(=O)N(c1ccc(Cl)cc1)C1SC(=O)N(c2ccccc2)C1=O (stereo not drawn)	none (no result: Lassa entry inh, Marburg entry inh, FMDV antiviral, HCMV antiviral)
CCOC(=O)CCCc1ccc(/C(C)=N/NC(N)=S)cc1	Lassa entry inh inconclusive, Vaccinia Venus inconclusive, Marburg entry inh inconclusive, Vaccinia mCherry inconclusive
CCOc1ccc(-c2c(C)nn3c(C)c(C(=O)Nc4ccccc4C(=O)OC)cnc23)cc1OCC	none (no result: Marburg entry inh)
COc1ccc(CCNC(=O)/C(C#N)=C/c2cccc(OCc3ccccc3)c2)cc1OC	Marburg entry inh inconclusive, FMDV antiviral 28µM
COC(=O)CSc1nc(N)c(C#N)c(-c2ccc(O)cc2)c1C#N	FMDV antiviral 3.98µM (no result: Lassa entry inh, Vaccinia Venus, Vaccinia mCherry)
O=c1cc(CCl)nc(Cc2c(Cl)cccc2Cl)[nH]1	Lassa entry inh inconclusive, Vaccinia Venus inconclusive, Marburg entry inh inconclusive, FMDV antiviral inconclusive, HCMV antiviral -93, Vaccinia mCherry inconclusive
COc1cc(S(=O)(=O)NCCOC23CC4CC(CC(C4)C2)C3)c(OC)cc1Cl	Lassa entry inh inconclusive, Marburg entry inh inconclusive, HCMV antiviral -63.3
CSc1ccn(CC2CCC(Cl)CC2)c(=O)n1 (stereo not drawn)	none (no result: Lassa entry inh, Vaccinia Venus, FMDV antiviral, HCMV antiviral, Vaccinia mCherry)
Cc1ccc(-n2nc3c(=O)n(C(C)C(=O)NCc4ccc(OC(C)C)cc4)nc(C)c3c2C)cc1 (stereo not drawn)	Lassa entry inh inconclusive, HCMV antiviral -77.4 (no result: Marburg entry inh)
CCN1C(=O)[C@H]2[C@@H](c3ccc(-c4ccc(OC)cc4)cc3)N3CCC[C@@]3(C(=O)OC)[C@H]2C1=O	HCMV antiviral -101 (no result: Lassa entry inh, Marburg entry inh)
CC(C)NS(=O)(=O)c1ccc(OCC(=O)N2CCN(Cc3ccc4c(c3)OCO4)CC2)c(Cl)c1	Lassa entry inh inconclusive, Marburg entry inh inconclusive, FMDV antiviral inconclusive, HCMV antiviral -68, Vaccinia mCherry inconclusive

Screening results as filed in PubChem.
